Our source for the composite z-score values is PubChem BioAssay.

The test system of the experiment is XIP peptide (Xip251-270). Briefly: compounds binding XIP fragment 251-270 – biochemical, small-molecule microarray, fluorescence 635/667 nm, 0.5 µg/mL protein, primary screen (AID 1183). As to conditions: fluorescence 635 nm, higher = more signal.
For the compound `Cc1cc2c(c(=O)o1)[C@@H](O)[C@H]1O[C@H]1C2=O`, the composite z-score amounted to 0.274. Consider `CC(C)CON=C1[C@H]2CCn3c(=O)n(Cc4cc5c(cc4Cl)OCO5)c(=O)n3[C@H]2[C@H](O)[C@@H]2O[C@H]12`, for which the composite z-score came to 0.368.

For `CC(C)=NO[C@H](C)c1cn([C@H](CO)Cc2ccccc2)nn1`, the composite z-score is 0.0455. Regarding `Cc1ccc(S(=O)(=O)n2c3ccccc3c3nnc(C(=O)c4ccccc4)nc32)cc1`, the composite z-score was 0.249. The result for `Cc1ccc(S(=O)(=O)NC(CCc2ccccc2)CC(=O)C(C)(C)C)cc1` (stereo unspecified) reads -0.113; that for `COC(=O)CC=C[C@@H](C)[C@@H](C=NO[C@@H](C)c1cc(-c2c(C)cc(C)cc2C)no1)NS(=O)(=O)c1ccc(C)cc1`, -0.91; that for `CON=C1[C@H]2CCn3c(=O)n(-c4ccccc4)c(=O)n3[C@H]2[C@H](O)[C@@H]2O[C@H]12`, 0.491. As to `O=C1C=C[C@@H](O)[C@@H]2[C@@H]3C(=O)N(C[C@@H]4CCCO4)C(=O)[C@@H]3CC[C@@H]12`, the composite z-score came to 0.119. Turning to `CCOC(=O)CCN1C(=O)[C@H]2[C@H]3[C@H](O)[C@H](O)CC(=NOCC(C)C)[C@H]3CC[C@H]2C1=O`, the composite z-score was determined as 0.158. The result for `CC(=O)OC[C@H]1O[C@H](CCON=C2[C@H]3CCn4c(=O)n(-c5ccccc5)c(=O)n4[C@H]3[C@H](O)[C@@H]3O[C@H]23)C=C[C@@H]1OC(C)=O` reads -0.325; that for `COc1cc(O)c(C(=O)C=Cc2ccc3c(c2)OCO3)c(OC)c1`, -0.218. The result for `CCOC(=O)CCN1C(=O)[C@H]2[C@H]3[C@H](O)[C@H](O)CC(=NNC(=O)OCc4ccccc4)[C@@H]3CC[C@H]2C1=O` reads 0.791; that for `CC(=O)O[C@H]1C2=CO[C@H](C)[C@H]3[C@H]4C5=C([C@H](O)[C@H]6O[C@H]6C5=O)[C@H](OC4C)[C@@]23C(=O)[C@@H]2O[C@@H]21` (stereo partly specified), -0.406.

As for `C#CCCCON=C1C[C@@H](O)[C@@H](O)[C@@H]2[C@@H]3C(=O)N(C(C)(C)C)C(=O)[C@@H]3CC[C@H]12`, the composite z-score is -0.385. The result for `COc1cccc([C@H]2Oc3ccc(OC)cc3C(=NO[C@@H]3O[C@H](COC(C)=O)[C@@H](OC(C)=O)[C@H](OC(C)=O)[C@H]3OC(C)=O)[C@@H]2O)c1` reads -0.172; that for `CC(C)CON=C1C[C@@H](O)[C@@H](O)[C@@H]2[C@@H]3C(=O)N(C4CCCCC4)C(=O)[C@@H]3CC[C@@H]12`, 0.0112. The value for `C=C(C)C(=O)OCC1CN2[C@@H](CC[C@@H](C)[C@@H]2c2ccc(Br)cc2)C(=O)O1` (stereo partly specified) was 0.446; that for `CCOC(=O)[C@H](Cc1ccccc1)NC(=O)CCC1CC(OC(=O)NCc2cccc3ccccc23)CC2(CCCC(COC(=O)NCc3cccc(C(F)(F)F)c3)O2)O1` (stereo partly specified) was 0.335. Consider `COc1cccc([C@H]2Oc3ccc(OC)cc3C(=NO[C@H](C)c3cn([C@H](CO)Cc4ccccc4)nn3)[C@@H]2O)c1`, for which the composite z-score is 0.733. As for `C[C@@H](c1ccccc1)N1C(=O)[C@H]2[C@H]3[C@H](O)[C@H](O)CC(=NOCc4ccccc4)[C@H]3CC[C@H]2C1=O`, the composite z-score was found to be 0.548. The value for `C=CC[C@@H]1C=C[C@H](ON=C[C@@H](C)[C@H](OCc2ccccc2)C(C)C)[C@@H](CO)O1` was 0.256.

On to `COc1ccc(O[C@H]2C=C[C@@H](c3ccccc3)O[C@@H]2CON=C(C)C)cc1`, for which the composite z-score stood at 0.267. The value for `C=Cc1ccc([C@H]2N[C@H](C(=O)O)CC[C@@H]2C)cc1` was -0.0045; that for `CC(C)CON=C1C[C@@H](O)[C@@H](O)[C@@H]2[C@@H]3C(=O)N(c4ccc(F)cc4F)C(=O)[C@@H]3CC[C@H]12` was 0.37; that for `CO[C@@H]1COC(=O)[C@@H](C)NC(=O)CC=C[C@@H](C)[C@H](NS(=O)(=O)c2ccc(C)cc2)COC(=O)[C@H](C)NC(=O)CC=C[C@H]1C` was 0.113. Consider `CSCC[C@@H]1NC(=O)CC=C[C@@H](C)COC(=O)[C@@H](C)COC1=O`, for which the composite z-score is -0.318. The result for `CON=C[C@@H](C)[C@H](OCc1ccccc1)C(C)C` reads -0.647. Turning to `CCOC(=O)[C@H](Cc1ccccc1)NC(=O)CCC1CC(OC(=O)NCCc2ccc(F)cc2)CC2(CCCC(COC(=O)NCC3CCCCC3)O2)O1` (stereo partly specified), the composite z-score is 0.605. As for `O=C1C=C[C@@H](O)[C@@H]2[C@@H]3C(=O)N(c4ccc(F)cc4F)C(=O)[C@@H]3CC[C@@H]12`, the composite z-score came out at 0.165. The result for `CCN1C(=O)[C@H]2[C@H]3[C@H](O)[C@H](O)CC(=NOCC(C)C)[C@@H]3CC[C@H]2C1=O` reads 0.645; that for `CCOC(=O)[C@H](CC(C)C)NC(=O)CCC1CC(OC(=O)NCc2ccc3c(c2)OCO3)CC2(CCCC(COC(=O)NCC3CCCCC3)O2)O1` (stereo partly specified), 0.0826.
